Structures can show the parent of a compound that is named as a salt.
What follows are molecules tested on FLX1 + dox-induced PRKAR1A G325D (assay: difference in log2 fold change of viability vs plate median (dox-induced PRKAR1A G325D minus uninduced); higher = compound less effective when PKA is inhibited). Conditions: concentration: not stated (2 or 5 uM); 5 days.
Description: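 For each plate a log2 fold change vs the plate median was derived, and the values without dox were subtracted from those with dox, averaged over three biological replicates.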

Row | Structure (SMILES) | difference in log2 fold change of viability
1 | C=CCc1ccc(O)c(-c2ccc(O)c(CC=C)c2)c1 [Honokiol] | -1.37
2 | O=C(NCCCNc1nc(Nc2cccc(NC(=O)N3CCCC3)c2)ncc1I)c1cccs1 | 0.621
3 | CN1CCC(CNc2ccc3ncc(-c4cccc(OC(F)(F)F)c4)n3n2)CC1 [SGI-1776 free base] | -0.0813
4 | Nc1ccc(C(=O)Nc2cccc(-c3nc(N4CCOCC4)c4oc5ncccc5c4n3)c2)cn1 | 0.262
5 | CNC(=O)c1cc(COc2nnc(Nc3ccc(Cl)cc3)c3ccoc23)ccn1 [Telatinib] | 0.0582
6 | CN(C)CCOc1ccc(-c2nc(-c3ccncc3)c(-c3ccc4c(c3)CC/C4=N\O)[nH]2)cc1 | -1.73
7 | CS(=O)(=O)CCNCc1ccc(-c2ccc3ncnc(Nc4ccc(OCc5cccc(F)c5)c(Cl)c4)c3c2)o1 [Lapatinib] | 0.129
8 | C[C@@H](N)[C@H]1CC[C@H](C(=O)Nc2ccncc2)CC1 | 0.511
9 | CNC(=O)c1cc(Oc2ccc(NC(=O)Nc3ccc(Cl)c(C(F)(F)F)c3)cc2)ccn1 [Sorafenib Tosylate] | -0.44
10 | CS(=O)(=O)CCNCc1ccc(-c2ccc3ncnc(Nc4ccc(OCc5cccc(F)c5)c(Cl)c4)c3c2)o1 | 0.519
11 | COc1cc(Nc2ncc3c(n2)-c2ccc(Cl)cc2C(c2c(F)cccc2OC)=NC3)ccc1C(=O)O [Alisertib (MLN8237)] | -0.903
12 | Cc1cc(C(C)Nc2ccccc2)c2nc(N3CCOCC3)cc(=O)n2c1 (stereo not given) | 0.222
13 | Cc1nc(Nc2n[nH]c3c2CN(C(=O)N[C@H](CN(C)C)c2ccccc2)C3(C)C)c2sccc2n1 | 0.871
14 | CS(=O)(=O)c1cccc(CNc2nc(Nc3ccc4c(c3)CCC(=O)N4)ncc2C(F)(F)F)c1 | -0.0481
15 | N#Cc1c(Oc2ccc(F)c(NC(=O)Cc3cccc(C(F)(F)F)c3)c2)ccc2nc(NC(=O)C3CC3)sc12 | -0.168
16 | Cn1cnc(N)c2ncnc1-2 [3-Methyladenine (3-MA)] | 0.548
17 | N#Cc1c(NC(=O)c2cccc3ccccc23)sc2c1CCCC2 [JNK Inhibitor IX] | 0.317
18 | COc1cc(Nc2c(C#N)cnc3cc(OCCCN4CCN(C)CC4)c(OC)cc23)c(Cl)cc1Cl [Bosutinib (SKI-606)] | -0.235
19 | CCc1cc(Nc2nccc(-c3c(-c4ccc(OC)c(C(=O)Nc5c(F)cccc5F)c4)nc4ccccn34)n2)c(OC)cc1N1CCC(N2CCN(S(C)(=O)=O)CC2)CC1 | 0.164
20 | Cc1ccc(C(=O)Nc2ccc(CN3CCN(C)CC3)c(C(F)(F)F)c2)cc1C#Cc1cnc2[nH]ncc2c1 [GZD824 Dimesylate] | 0.11

Row | Structure (SMILES) | difference in log2 fold change of viability
21 | CCn1c(-c2nonc2N)nc2c(C#CC(C)(C)O)ncc(OC[C@H]3CCCNC3)c21 | 0.00672
22 | Cc1cc([C@@H](C)Nc2ccccc2C(=O)O)c2nc(N3CCOCC3)cc(=O)n2c1 | 0.0369
23 | Cc1c(NC(=O)c2ccc(C(C)(C)C)cc2)cccc1-c1cn(C)c(=O)c(Nc2ccc(C(=O)N3CCOCC3)cc2)n1 | 0.119
24 | CCN1CCN(Cc2ccc(C(=O)Nc3ccc(C)c(Oc4ccc5c(c4)CC(=O)N5)c3)cc2C(F)(F)F)CC1 | -0.078
25 | CNC(=O)c1ccccc1Sc1ccc2c(/C=C/c3ccccn3)n[nH]c2c1 [Axitinib] | -0.125
26 | COc1cc2nccc(Oc3ccc(NC(=O)C4(C(=O)Nc5ccc(F)cc5)CC4)cc3)c2cc1OC [Cabozantinib malate (XL184)] | -0.77
27 | Cc1nc(NC(=O)N2CCC[C@H]2C(N)=O)sc1-c1ccnc(C(C)(C)C(F)(F)F)c1 [Alpelisib (BYL719)] | 0.385
28 | CN1CCN(c2cccc(Nc3nc4c(-c5ccc(S(C)(=O)=O)cc5)cccn4n3)c2)CC1 | -0.93
29 | O=C(Nc1ccc(OC(F)(F)F)cc1)c1sccc1NCc1ccnc2ccccc12 | 0.386
30 | Oc1cc(O)cc(/C=C/c2ccc(O)c(O)c2)c1 [Piceatannol] | -0.236
31 | CCN1/C(=C/C(C)=O)Sc2ccc(OC)cc21 | -0.074
32 | COc1cc(CCc2cc(NC(=O)c3ccc(N4CC(C)NC(C)C4)cc3)n[nH]2)cc(OC)c1 (stereo not given) | -0.468
33 | Cn1cnc2c(F)c(Nc3ccc(Br)cc3F)c(C(=O)NOCCO)cc21 | -1.09
34 | C[C@@H]1COC(Nc2ccc3ncnc(Nc4ccc(OCc5nccs5)c(Cl)c4)c3c2)=N1 [Varlitinib] | -0.557
35 | CC(C)n1nc(-c2ccc3oc(N)nc3c2)c2c(N)ncnc21 | -0.0452
36 | COc1cccc(-c2cc(=O)c3ccccc3o2)c1N | -0.103
37 | Cc1cc(Nc2nc(N[C@@H](C)c3ncc(F)cn3)ncc2Cl)[nH]n1 | -1.58
38 | N#Cc1c(O)c2c(-c3ccc(-c4ccccc4O)cc3)csc2[nH]c1=O | 0.134
39 | CCCCCCCCCCCCc1ccc(S(=O)(=O)Nc2nncs2)cc1 | 0.132
40 | C=CC(=O)Nc1cccc(Oc2nc(Nc3ccc(N4CCN(C)CC4)cc3)ncc2Cl)c1 | -0.131

Reference: the supplement of paper PMC9925115
